# Most compounds without a hit are left out; they make up all but 2.4% or so of the library.
# TNF death inh = blocks TNF-alpha induced death of Jurkat FADD-/- cells; Jurkat FADD-/- TNF necroptosis rescue, ATP luminescence, 24 h; 0 = TNF only, 100 = no-TNF cells; activation (protection from cell death), % at 10 µM; hit rate 0.068% among 220,000; AID 463075;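 active = activation, meaning protection from cell death, of at least 50% relative to plate controls; inactive = activation below 50%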;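 note: necroptosis triggered by 40 ng/mL TNF-alpha added together with compound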
# Bim-Mcl-1 = inhibitors of Bim-Mcl-1 interaction, human; Q07820; Bead-based flow cytometry, Bim peptide-Mcl-1 binding; inhibition, % at 10 µM; hit rate 0.1% among 190,000; AID 1009; in the data active = inhibition above about 40%;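 note: 0% = no compound tracer wells and 100% = peptide blocker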
# Target sequence (Q07820 whole entry, looked up): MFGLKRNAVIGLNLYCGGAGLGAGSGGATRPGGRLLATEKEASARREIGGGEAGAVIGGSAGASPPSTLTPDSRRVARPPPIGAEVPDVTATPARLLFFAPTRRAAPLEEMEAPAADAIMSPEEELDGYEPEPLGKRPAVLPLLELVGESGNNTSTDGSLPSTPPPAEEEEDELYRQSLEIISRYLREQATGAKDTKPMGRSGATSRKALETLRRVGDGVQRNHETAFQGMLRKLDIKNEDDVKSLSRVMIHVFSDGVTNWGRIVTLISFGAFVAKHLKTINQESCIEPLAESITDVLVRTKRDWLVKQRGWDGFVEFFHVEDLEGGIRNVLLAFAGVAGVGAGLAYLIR
# Mcl1-Noxa inh = Mcl-1/Noxa interaction inhibition | TR-FRET Mcl-1/Noxa peptide binding, 2 h | Q07820 | inhibition, % at 21.7 µM | hit rate 1.5% among 220,000;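 active = compounds that cut the protein-peptide binding signal by more than 50% relative to plate controls in a single-dose test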;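 note: His-tagged Mcl-1 with rhodamine Noxa BH3 peptide and terbium anti-His antibody; 0% = Mcl-1 plus Noxa peptide wells and 100% = peptide-only wells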
# L929 necroptosis = blocks zVAD induced death of L929 cells | AID 1377 | hit rate 0.38% among 220,000 | viability rescue, % at 10 µM | L929 zVAD necroptosis rescue, ATP luminescence, 24 h; with zVAD 60 µM;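 active = activation, scaled between plate controls, above about 75%, limit read from the data; inactive = activation under that limit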;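 note: 0% = zVAD with DMSO and 100% = DMSO alone without zVAD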
# Mcl1-Bid inh = disrupts binding of human Mcl-1 to Bid peptide | AID 1021 | inhibition, % at 21.7 µM | TR-FRET Mcl-1/Bid-Dy647 peptide binding, 1536-well | hit rate 0.97% among 220,000 | Q07820;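 active = compounds that cut the binding signal by more than half at the single screening dose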;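 note: His-tagged Mcl-1 with europium anti-His antibody binding Bid BH3 peptide; 0% = Mcl-1 plus peptide wells and 100% = peptide-only wells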
# MCL1 BIM primary = MCL1-BIM-BH3 interaction inhibition (human); Q07820; GST-MCL1 / FITC-Bim-BH3 fluorescence polarization; inhibition, % at 10.9 µM; hit rate 0.68% among 320,000; AID 2057;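 active = inhibition above the mean inhibition of all tested compounds plus 3 SD, set per campaign, cut at about 40% in these data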;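 note: 0% = DMSO wells and 100% = unlabeled Bim-BH3 peptide control; higher means more loss of mP so more displacement of Bim peptide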
# An asterisk follows results filed as active; / = not tested or not shown.
SMILES,TNF death inh,Bim-Mcl-1,Mcl1-Noxa inh,L929 necroptosis,Mcl1-Bid inh,MCL1 BIM primary
COc1ccc(/C=C(\C#N)C(=O)NCc2ccccc2)cc1O,/,/,/,/,/,-2.3
COC(=O)Cn1cc(/C=N/NC(=O)COc2cccc3cccnc23)c2ccccc21,2.7,0.0,28.5,0.4,65.2*,8.2
Oc1[nH]c2ccccc2c1/C=N/N1CCCCC1,-2.5,0.0,-5.8,0.0,93.3*,0.2
Cn1nc(SCC(=O)O)sc1=S,-0.2,-1.0,-13.2,0.5,63.9*,0.4
CC(C)C(=O)NC(=S)Nc1sc2c(c1C(N)=O)CCCC2,1.2,0.0,64.3*,0.8,-80.4,22.4
Nc1nonc1-n1nnc(C(=O)N/N=C/c2ccc(OCc3ccccc3)cc2)c1CN1CCCCC1,/,/,/,/,/,-36.6
CN(C)c1ccc(NC(=O)CCn2c(=S)oc3ccccc32)cc1,0.1,2.0,67.6*,1.3,-14.6,29.8
Cc1cc(=O)oc2c(C)c(OC(C)C(=O)NCc3ccccn3)ccc12 (stereo not drawn),/,/,/,/,/,2.9
CCOC(=O)c1c(N2C(=O)C=CC2=O)sc(C)c1C,-1.2,-4.0,54.3*,-0.3,35.8,21.3
CCOc1ccc(-c2csc(/C(C#N)=C\c3ccc(O)c([N+](=O)[O-])c3)n2)cc1,0.5,-3.0,56.0*,0.5,-23.1,-1.9
COc1ccc(CNC(=O)CN2C(=O)NC(C)(c3cccc(Br)c3)C2=O)cc1 (stereo not drawn),/,/,/,/,/,-10.0
CC1=C(C(N)=O)C(c2ccc(Br)cc2)n2nc(CCCO)nc2N1 (stereo not drawn),/,/,/,/,/,-29.4
O=C(O)c1cccc([N+](=O)[O-])c1C(=O)Nc1cccc2ccccc12,/,/,/,/,/,15.9
O=c1nc2c(O)cccn2c2c1c(=O)[nH]c1ccccc12,0.0,21.0,60.6*,2.6,-83.4,/
COc1cccc2cc(C(=O)NNC(=O)c3ccc(Br)cc3)c(=O)oc12,0.3,1.0,63.5*,0.1,28.0,2.1
Cc1cc(NC(=O)/C=C/c2ccccc2Cl)no1,2.4,-4.0,-39.5,2.5,-34.9,-1.4
COc1ccc(Br)cc1CN1CCN(C(=O)c2cccc(F)c2)CC1,/,/,/,/,/,-3.7
C1=C(c2ccc(-c3ccccc3)cc2)Nc2ncnn2C1c1ccco1 (stereo not drawn),-1.0,-1.0,19.5,-0.2,-55.8,/
CN(C)NC1CCS(=O)(=O)C1 (stereo not drawn),-0.9,-1.0,51.6*,1.0,-9.4,3.3
Cc1ccc(/C=N/Nc2ccnc3cc(Cl)ccc23)c(C)c1,-15.9,1.0,55.9*,11.6,62.6*,0.5
CN(C)S(=O)(=O)c1ccc(N2CCCC2)c(C(=O)OCC(=O)NC2(C#N)CCCCC2)c1,/,/,/,/,/,0.1
Cc1ccc(C)c(N(CC(=O)NC2CCCC2)C(=O)c2cc3cc4cc(C)ccc4nc3s2)c1,2.4,0.0,19.1,2.7,-15.4,-1.8
Cc1ccc(C(=O)NNC(=O)CCC(=O)Nc2cc(C)on2)cc1,2.5,-4.0,4.1,0.2,85.7*,13.8
CCCNC(=O)c1ccc(Cn2c(=S)[nH]c3c([nH]c4ccc(OC)cc43)c2=O)cc1,-1.6,-16.0,60.1*,1.2,-1.0,-17.5
CCOC(=O)c1cc(-c2ccco2)nc2c1c(C)nn2-c1ccccc1,-3.4,5.0,56.1*,0.6,14.5,9.4
SMILES,TNF death inh,Bim-Mcl-1,Mcl1-Noxa inh,L929 necroptosis,Mcl1-Bid inh,MCL1 BIM primary
CCCCC1=CC2=CC(=O)C(C)(OC(=O)C3CCCC3)C(=O)C2=CO1 (stereo not drawn),-0.9,/,39.9,0.3,-54.5,31.7
CC(C)(C)CC(C)(C)NC(=S)NC1CCN(Cc2ccccc2)CC1,5.8,-3.0,-2.6,-0.1,91.6*,7.2
CCCC1(c2ccccc2)NC(=O)N(CC(=O)NCc2ccc(OC)cc2)C1=O (stereo not drawn),/,/,/,/,/,-4.1
CC(C)C(=O)n1nc(-c2cccnc2)nc1NCc1ccc(F)cc1,3.3,-1.0,9.8,30.2,3.3,2.4
Cc1ccc(Oc2ccccc2/C=C2\SC(=O)N(C)C2=O)cc1,52.1*,-4.0,-2.7,0.5,18.4,-2.9
O=C1ON=C(c2ccccc2)/C1=C/c1ccc(-c2ccccc2[N+](=O)[O-])o1,-2.1,-8.0,67.2*,1.4,-10.7,28.9
COc1ccc(OC)c(NC(=O)CSc2nnc(NC(=O)c3ccco3)s2)c1,/,/,/,/,/,2.3
Cc1cccc(C)c1NC(=O)C1c2ccccc2Oc2ccccc21,1.1,-4.0,17.2,0.1,81.0*,-6.5
O=C1N=c2ccc(Br)cc2=C1c1sc(=S)n(NS(=O)(=O)c2ccccc2)c1O,0.2,-1.0,83.1*,35.3,52.0*,38.3
C=CCn1c(SCc2ccc(C#N)cc2)nnc1-c1cccc(OC)c1,-1.0,-3.0,4.7,-0.2,94.6*,-20.6
CCO[C@@H]1OC(C(=O)N2CCN(Cc3ccccc3)CC2)=C[C@H](C2CC2)[C@H]1CCCO,1.0,-3.0,42.2,1.2,86.7*,3.7
O=C(CSCc1ccc(Cl)cc1)N/N=C/c1ccc(OCC(=O)Nc2ccccc2)cc1,-1.3,3.0,6.3,0.6,58.1*,4.9
CCCOc1ccc(CNC(=O)c2ccc3nc(N4CCOCC4)sc3c2)cc1,/,/,/,/,/,0.1
COCCN(C(=O)COC(=O)CNC(=O)c1cccs1)c1c(N)n(Cc2ccccc2)c(=O)[nH]c1=O,/,/,/,/,/,-18.9
O=C(O)c1ccccc1N/N=C/c1c(Sc2nnnn2-c2ccccc2)nc2ccccn2c1=O,-6.0,/,78.4*,0.3,-24.0,-47.6
Cc1cc(N2C(=O)C(O)=C(C(=O)c3cc4ccccc4o3)C2c2cccs2)no1 (stereo not drawn),/,/,/,/,/,-34.1
COc1ccc(-n2ccn(CC(=O)Nc3ccc(OC)cc3OC)c(=O)c2=O)cc1,/,/,/,/,/,1.5
O=C(COc1ccccc1)Nc1sc2c(c1C(=O)NCc1cccnc1)CCCC2,-1.5,0.0,-25.2,0.4,58.6*,-8.7
CCOC(=O)c1sc(NC(=O)CSc2nc3c(cc2C#N)CCC3)c(C#N)c1C,1.0,/,/,1.2,/,/
Cc1ccc(Cn2c(=S)[nH]c3ccc(N4CCOCC4)cc3c2=O)o1,-16.5,3.0,72.7*,1.1,-3.7,22.2
COc1ccc(NC2CCN(C3CC(=O)N(c4ccc(F)c(Cl)c4)C3=O)CC2)cc1 (stereo not drawn),0.3,-3.0,56.0*,-0.2,-38.4,4.0
COc1cc(/C=C/[N+](=O)[O-])ccc1OCc1cccc(C(=O)O)c1,-4.2,-1.0,59.8*,-0.9,-2.7,/
Cc1ccc(NC2CCCCC2NS(=O)(=O)c2ccccc2)c(C)c1 (stereo not drawn),/,/,/,/,/,5.1
O=C(Nc1ccc(Nc2ccncc2)cc1)c1ccc([N+](=O)[O-])cc1,-26.6,/,7.1,-0.5,-5.7,5.6
O=C(Nc1ccc2c(c1)OCCO2)NC1(C(F)(F)F)Oc2ccccc2O1,-9.7,-1.0,24.7,22.7,68.6*,7.0
